Data reported in the supplement of paper PMC11628255, “Interference of metal ions on the bioluminescent signal of firefly, Renilla, and NanoLuc luciferases in high-throughput screening assays” (Frontiers in Chemistry, 2024).
± gives the standard deviation of the averaged measurements.

Test system: firefly luciferase (FLuc)
Test: residual bioluminescent signal relative to negative (DMSO) control; higher = less interference (more residual luciferase signal)
Method: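 Purified luciferase (FLuc 10 nM + 10 uM D-luciferin; NLuc 10 pM + 10 uM furimazine; RLuc 50 pM + 2 uM coelenterazine) in 384-well plates; metal salt pre-incubated with enzyme 10 min at RT, substrate added and luminescence read after 10 min. Signal normalised to plate DMSO negative control (% N_VALUE = x/mean neg *100); triplicate wells at 0.01, 1 and 5 mM salt.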

[1] = metal salt concentration 0.01 mM, HEPES conditions (100 mM HEPES, 5 mM MgSO4, 10 uM ATP, pH 7.5)
[2] = metal salt concentration 0.01 mM, screening conditions (0.5 mM Tris, 50 mM glycine, 0.5 mM EDTA, 5 mM MgSO4, 10 uM ATP, pH 7.6)
[3] = metal salt concentration 1 mM, HEPES conditions (100 mM HEPES, 5 mM MgSO4, 10 uM ATP, pH 7.5)
[4] = metal salt concentration 1 mM, screening conditions (0.5 mM Tris, 50 mM glycine, 0.5 mM EDTA, 5 mM MgSO4, 10 uM ATP, pH 7.6)
[5] = metal salt concentration 5 mM, HEPES conditions (100 mM HEPES, 5 mM MgSO4, 10 uM ATP, pH 7.5)
[6] = metal salt concentration 5 mM, screening conditions (0.5 mM Tris, 50 mM glycine, 0.5 mM EDTA, 5 mM MgSO4, 10 uM ATP, pH 7.6)

| Compound | residual bioluminescent signal [1] | residual bioluminescent signal [2] | residual bioluminescent signal [3] | residual bioluminescent signal [4] | residual bioluminescent signal [5] | residual bioluminescent signal [6] |
| --- | --- | --- | --- | --- | --- | --- |
| CC#N.CC#N.CC#N.CC#N.F[B-](F)(F)F.[Cu+] [tetrakis(acetonitrile)copper(I) tetrafluoroborate] | 0.543 ± 0.23% | 115 ± 2.9% | 0.407% | 0.474 ± 0.16% | 0.679 ± 0.47% | 0.422 ± 0.36% |
| O.O.O.O.O.O.O.O.O.O.O=S(=O)([O-])[O-].[Na+].[Na+] [sodium sulfate] | 81.9 ± 8.1% | 73.4 ± 5.7% | 51 ± 7.2% | 70.4 ± 8.2% | 20 ± 6.1% | 51.1 ± 3.8% |
| O=C([O-])[O-].[Cs+].[Cs+] [caesium carbonate] | 85.2 ± 14% | 93.8 ± 6.3% | 91.6 ± 14% | 103 ± 2.9% | 79.4 ± 4.7% | 56.2 ± 6.8% |
| [Cl][Pt-2]([Cl])([Cl])[Cl].[K+].[K+] [potassium tetrachloroplatinate(II)] | 85 ± 8% | 87.9 ± 6.2% | 3.8 ± 0.62% | 0.659 ± 0.66% | 1.09 ± 0.23% | 0.343 ± 0.12% |
